We go through 13 compounds from PubChem BioAssay (NCATS).

The structures appear in SMILES notation. Where “and” joins values, the source holds several entries; their conditions need not be identical. Identical values can stand only once. A number with no mark means an inactive call. Inconclusive results are not listed. Calls of active or inactive are those of the source. Unless noted, calls come from the whole dose curve; as a rule, active = well fitted curve in either direction with a large enough effect (not every such curve was filed as active); inconclusive = small, poorly fitted or top-dose-only effect, or another doubt; inactive = flat fitted curve, though single readings scatter.

Experiment [1] in a line: AP1 Signaling Pathway (AID 357).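 Note: ME-180 reporter cells stimulated with EGF at its EC50 level; % is set by controls: 0 for no effect and ±100 for the full control effect.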 The note with it: ME-180 AP-1-bla reporter, EGF-induced, beta-lactamase ratio, 5 h. In a few lines:
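Titration-series screen for positive or negative modulators of EC50 EGF-induced signaling in ME-180 cells carrying an AP-1-driven beta-lactamase reporter. After 5 hours at 37 degrees Celsius, CCF4 460nm/530nm emission ratio gave %Activity; AC50 values derived.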

Experiment [2] is described as follows: NFAT Signaling Pathway (AID 444).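 Note: carbachol stimulus at about its EC50 of 1 µM final; % is set by controls: 0 for no effect and ±100 for the full control effect.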 The note with it: Jurkat NFAT-bla M1, carbachol, beta-lactamase ratio, 5 h. In short, it runs like this: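 Jurkat cells carrying an NFAT-driven β-lactamase reporter and co-transfected muscarinic M1 receptor were treated with compound plus carbachol (1 uM final, an EC50 level) for 5 h at 37 °C. CCF4 loading followed for 1 h at RT; 460/530 nm ratio gave %activity.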

Experiment [3] can be described thus: Stat Signaling Pathway (AID 446).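 Note: ME-180 cervical cancer cells given 40 pM IL-6 alongside compound; SIE-controlled beta-lactamase reporter measured as 460/530 nm FRET emission ratio; % is set by controls: 0 for no effect and ±100 for the full control effect.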 The note with it: ME-180 (cervical carcinoma) SIE beta-lactamase reporter, IL-6 stimulated, 5 h. In short, it runs like this:
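Compound effects on IL-6-induced STAT reporter activity were measured in ME-180 cells. After overnight culture, cells were co-treated with 40 pM IL-6 for 5 hrs before beta-lactamase substrate loading at room temperature.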

In experiment [4] the target is Glucocorticoid receptor (Homo sapiens) (UniProt P04150). Briefly: GR-GFP Redistribution (AID 450;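 active = compounds whose dose series gives a full or clear partial fitted curve of increased nuclear translocation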; note: potency is the fitted concentration of half-maximal effect). As to conditions: U2OS GR-GFP nuclear translocation, laser cytometry, 2 h.
Chain of Glucocorticoid receptor (Homo sapiens) (P04150 whole entry, looked up, the tested form may be a part): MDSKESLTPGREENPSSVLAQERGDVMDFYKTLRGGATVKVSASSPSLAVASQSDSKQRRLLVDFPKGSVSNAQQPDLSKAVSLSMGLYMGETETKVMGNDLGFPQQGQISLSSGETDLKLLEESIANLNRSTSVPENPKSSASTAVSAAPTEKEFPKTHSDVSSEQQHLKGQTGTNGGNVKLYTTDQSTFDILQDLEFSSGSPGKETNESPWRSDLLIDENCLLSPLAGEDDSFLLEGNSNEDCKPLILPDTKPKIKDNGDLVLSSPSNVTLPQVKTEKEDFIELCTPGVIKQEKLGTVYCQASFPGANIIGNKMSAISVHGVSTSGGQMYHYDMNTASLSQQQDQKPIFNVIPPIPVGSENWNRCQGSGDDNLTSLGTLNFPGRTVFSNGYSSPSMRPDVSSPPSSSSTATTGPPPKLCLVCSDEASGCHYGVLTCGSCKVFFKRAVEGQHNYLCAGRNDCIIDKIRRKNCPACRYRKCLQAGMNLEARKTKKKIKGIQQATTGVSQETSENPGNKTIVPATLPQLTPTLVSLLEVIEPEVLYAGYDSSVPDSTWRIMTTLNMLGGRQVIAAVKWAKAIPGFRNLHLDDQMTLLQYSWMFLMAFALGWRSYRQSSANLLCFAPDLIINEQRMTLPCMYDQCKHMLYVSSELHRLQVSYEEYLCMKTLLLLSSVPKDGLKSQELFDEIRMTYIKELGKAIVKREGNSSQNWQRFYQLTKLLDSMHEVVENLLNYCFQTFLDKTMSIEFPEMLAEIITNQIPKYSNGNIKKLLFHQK
The target of experiment [5] is Cytochrome P450 1A2 (Homo sapiens) (UniProt P05177). The experiment is described as follows: p450-cyp1a2 (AID 410; calls by dose curve; note: potency is the fitted concentration of half-maximal effect;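 for activity change, negative = inhibition: -100% = full effect of reference inhibitor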). In short, it runs like this: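 O-Demethylation of luciferin 6' methyl ether by human CYP1A2 is monitored as luciferase luminescence. Substrate sits at Km (100uM); enzyme is 20nM. Values are scaled to 57 uM furafylline as maximal inhibition.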
Chain of Cytochrome P450 1A2 (Homo sapiens) (P05177 whole entry, looked up): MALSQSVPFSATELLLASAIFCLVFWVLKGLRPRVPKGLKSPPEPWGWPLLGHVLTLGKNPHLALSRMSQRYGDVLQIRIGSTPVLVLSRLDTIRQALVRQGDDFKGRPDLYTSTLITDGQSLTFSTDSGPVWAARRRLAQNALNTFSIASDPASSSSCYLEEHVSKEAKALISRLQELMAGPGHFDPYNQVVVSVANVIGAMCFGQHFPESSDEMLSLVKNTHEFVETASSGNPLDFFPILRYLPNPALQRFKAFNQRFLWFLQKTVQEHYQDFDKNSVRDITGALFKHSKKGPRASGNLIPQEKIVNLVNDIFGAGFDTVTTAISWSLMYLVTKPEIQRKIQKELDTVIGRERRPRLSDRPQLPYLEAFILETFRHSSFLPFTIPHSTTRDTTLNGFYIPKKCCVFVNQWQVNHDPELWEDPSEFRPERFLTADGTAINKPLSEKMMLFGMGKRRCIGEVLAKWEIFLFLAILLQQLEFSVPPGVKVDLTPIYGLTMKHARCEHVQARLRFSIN
Experiment [6] addresses Mitogen-activated protein kinase 10 (Mus musculus) (UniProt Q61831). The experiment is described as follows: JNK3 AlphaScreen Assay (AID 530).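 Note: kinase came from lysate of stimulated human HepG2 cells; signal reports phosphorylation of biotinylated GST-cJun 1-79 at Ser73 with 10 µM ATP; % is set by controls: 0 for no effect and ±100 for the full control effect.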 In short, it runs like this: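 Phosphorylation of biotinylated GST-cJun(1-79) at Ser73 is measured by AlphaScreen proximity luminescence. Enzyme is JNK3 in HepG2 lysates activated with interleukin-1beta and tumor necrosis factor alpha; ATP is 10 uM final.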
Background: Bead proximity is the source of the signal in Alpha formats.

Experiment [7] deals with Glucocorticoid receptor (Homo sapiens) (UniProt P04150). Briefly: GR-EFC Redistribution (AID 451; calls by dose curve; note: potency is the fitted concentration of half-maximal effect). The note with it: CHO-K1 GR-EFC translocation, beta-gal luminescence, 2 h. In short, it runs like this: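 CHO-K1 cells stably expressing nuclear-localized β-gal enzyme acceptor and GR fused C-terminally to the enzyme donor fragment; ligand-driven nuclear translocation restores β-gal by complementation. Compounds titrated up to 46 uM final, 2 h at 37 °C; luminescence read.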

Consider `C[C@@H]1C(=O)NC2=Nc3cccc(Cl)c3CN21`, for which the activity change, negative = inhibition is 9.37% in experiment [1] (at 38 µM (top of the series)) and -0.581% in experiment [2] (at 38 µM (top of the series)). The activity, negative = inhibition in experiment [3] (at 38 µM (top of the series)) was -15.9%. The Potency in experiment [4] was more than 46 µM.
With `CCN(CCCc1ccccc1)CCCc1ccccc1`, in experiment [5], the Potency is 3.98 µM (active). Besides, the activity change, negative = inhibition in experiment [2] (at 17.2 µM (top of the series)) was -87% (active). Also, the activity, negative = inhibition in experiment [3] (at 17.2 µM (top of the series)) was 13.6% and 2.48%. The result in experiment [6] was inactive.
Turning to `COc1cc(-c2ccc(=O)[nH]n2)ccc1OC(F)F`, the Potency in experiment [5] is 10 µM (active) and 5.01 µM (active) and 2.51 µM (active). Besides, the activity change, negative = inhibition in experiment [2] (at 17.2 µM (top of the series)) is -13.5%; in experiment [2] (at 38 µM (top of the series)) it was -7.13%. In addition, in experiment [6], the compound was classed as inactive.
Regarding `Cc1c(N(C)CS(=O)(=O)O)c(=O)n(-c2ccccc2)n1C`, the Potency entry in experiment [5] is “inactive”. Moreover, in experiment [2] (at 17.2 µM (top of the series)), the activity change, negative = inhibition is -4.94%. Moreover, the activity, negative = inhibition in experiment [3] (at 17.2 µM (top of the series)) is -1.51%. In addition, in experiment [7], the Potency is more than 20.6 µM. In addition, in experiment [6], the result was inactive.
Regarding `CCOc1ccc(Cc2nccc3cc(OCC)c(OCC)cc23)cc1OCC`, the Potency in experiment [5] was 10 µM (active). For the same compound, the activity change, negative = inhibition in experiment [2] (at 17.2 µM (top of the series)) was -11.6%. Further, the activity, negative = inhibition in experiment [3] (at 17.2 µM (top of the series)) is -1.62%. For the same compound, the outcome in experiment [6] was inactive.
Regarding `CCCC(=O)Nc1ccc(OCC(O)CNC(C)C)c(C(C)=O)c1` (configuration not stated), the activity change, negative = inhibition in experiment [1] (at 17.2 µM (top of the series)) is 0.101%; in experiment [2] (at 17.2 µM (top of the series)), -15.3%. Further, the Potency in experiment [4] was more than 20.6 µM.
Take `CCCn1c(=O)[nH]c(=O)c2[nH]cnc21`: the Potency entry in experiment [5] was “inactive”. Moreover, the activity change, negative = inhibition is -21.8% in experiment [2] (at 17.2 µM (top of the series)) and 4.56% in experiment [2] (at 38 µM (top of the series)). In addition, the activity, negative = inhibition in experiment [3] (at 17.2 µM (top of the series)) is 4.71%; in experiment [3] (at 38 µM (top of the series)), -5.28%. For the same compound, in experiment [6], the compound was classed as inactive.
With `C[C@@H](CN(C)C)CN1c2ccccc2Sc2ccccc21`, the activity change, negative = inhibition in experiment [1] (at 17.2 µM (top of the series)) is 82.2% [activator] (active). In experiment [3] (at 17.2 µM (top of the series)), the activity, negative = inhibition is -7.27%. Besides, the Potency in experiment [4] is more than 20.6 µM. Also, in experiment [6], the compound was called inactive.
In the case of `CN1[C@@H]2CC[C@H]1CC(OC(=O)c1c[nH]c3ccccc13)C2` (some centres not stated), in experiment [5], the Potency entry was “inactive”. In addition, the activity, negative = inhibition in experiment [3] (at 38 µM (top of the series)) is -14.5%. Moreover, in experiment [6], the call was inactive.
Consider `Cc1ccnc(NS(=O)(=O)c2ccc(N)cc2)n1`, for which the Potency entry in experiment [5] is “inactive”. Further, in experiment [2] (at 17.2 µM (top of the series)), the activity change, negative = inhibition is 0.552%. In experiment [6], the compound was classed as inactive.
`C[C@H](CCC(=O)O)[C@H]1CC[C@H]2[C@@H]3C(=O)C[C@@H]4CC(=O)CC[C@]4(C)[C@H]3CC(=O)[C@]12C`: the figures for the activity change, negative = inhibition in experiment [1] (at 17.2 µM (top of the series)) and in experiment [2] (at 17.2 µM (top of the series)) were 8.36% and 13.3%, respectively. Besides, the activity, negative = inhibition in experiment [3] (at 17.2 µM (top of the series)) was 1.08%. In experiment [4], the Potency is more than 20.6 µM.
`CCN1CCN(c2cc3c(cc2F)c(=O)c(C(=O)O)cn3C2CC2)CC1`: the activity change, negative = inhibition in experiment [1] (at 17.2 µM (top of the series)) is 4.63%; in experiment [2] (at 17.2 µM (top of the series)) it was 3.59%. Moreover, the activity, negative = inhibition in experiment [3] (at 17.2 µM (top of the series)) was 20.5%. The Potency in experiment [4] is more than 20.6 µM.
With `Cc1cccc(C)c1NC(=O)CN1CCN(CCCC(c2ccc(F)cc2)c2ccc(F)cc2)CC1`, the values for the activity change, negative = inhibition in experiment [1] (at 17.2 µM (top of the series)) and in experiment [2] (at 17.2 µM (top of the series)) were 4.39% and 5.94%, respectively. Moreover, the activity, negative = inhibition in experiment [3] (at 17.2 µM (top of the series)) is -20%. In addition, the compound was called inactive in experiment [6].
